Only some compounds are listed: those with a hit (about 3.4% of all), similar ones and a draw of the others.
NF-kB expr up – NF-kB expression increase, human neuronal cells; NF-kB reporter expression; stronger effect = higher value; fold change at 12.5 µM; 1.6% of 190,000 active; in the data active = fold change above about 3.3
hcDAF12 agonist – H. contortus DAF-12 activation, primary screen; activation, % at 6.8 µM; 1.4% of 370,000 active; HEK293 hcDAF-12 lit1-tk-luc reporter, luminescence; 0% DMSO, 100% Δ7-dafachronic acid;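 active = activation above the mean of all tested compounds plus 3 SD, cut at about 5.5% in these data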;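 note: 100% = response to 3 µM Δ7-dafachronic acid high control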
hgDAF-12 ag – agonists of H. glycines DAF-12 nuclear receptor | HEK293 GAL4-hgDAF12 UAS-luciferase reporter, agonist luminescence; normalized to butyrate control | activation, % at 6.8 µM | 1.8% of 370,000 active | AID 687014;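 active = activation above a cutoff set at the mean of all screened compounds plus 3 SD, cut at about 10% in these data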;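 note: 0% = DMSO wells and 100% = sodium butyrate wells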
APP 5'UTR act – APP 5'UTR luciferase reporter activation; SH-SY5Y APP 5'UTR luciferase reporter, luminescence; zero percent = DMSO vehicle wells; activation, % at 2 µM; 1% of 190,000 active;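 active = activation above a set limit, based on mean plus 3 SD of controls, cut at about 140% in these data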
ssDAF-12 act – activates DAF-12 receptor from parasite S. stercoralis. HEK293 ssDAF-12/GRIP1 lit1-tk-luc reporter, luminescence; % of 3 µM dafachronic acid response. activation, % at 6.8 µM. 1% of 370,000 active. AID 652126;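 active = activation above the mean over all tested compounds plus 3 SD, cut at about 0.9% in these data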;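 note: 0% = DMSO-only wells and 100% = 3 µM delta7-dafachronic acid wells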
LXR ag – activates human LXR-beta, counter-screen for hcDAF-12 agonists; HEK293 Gal4-LXR tk-luc reporter, luminescence, 24 h; normalized: DMSO 0%, positive control 100%; AID 743027; shares compounds with hcDAF12 agonist; 3,400 tested, under 10 active; activation, % at 6.8 µM;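 active = mean percent activation of the reporter above a cutoff set as the average over tested compounds plus their standard deviation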
Target sequence (P55055 whole entry, looked up, the tested form may be a part): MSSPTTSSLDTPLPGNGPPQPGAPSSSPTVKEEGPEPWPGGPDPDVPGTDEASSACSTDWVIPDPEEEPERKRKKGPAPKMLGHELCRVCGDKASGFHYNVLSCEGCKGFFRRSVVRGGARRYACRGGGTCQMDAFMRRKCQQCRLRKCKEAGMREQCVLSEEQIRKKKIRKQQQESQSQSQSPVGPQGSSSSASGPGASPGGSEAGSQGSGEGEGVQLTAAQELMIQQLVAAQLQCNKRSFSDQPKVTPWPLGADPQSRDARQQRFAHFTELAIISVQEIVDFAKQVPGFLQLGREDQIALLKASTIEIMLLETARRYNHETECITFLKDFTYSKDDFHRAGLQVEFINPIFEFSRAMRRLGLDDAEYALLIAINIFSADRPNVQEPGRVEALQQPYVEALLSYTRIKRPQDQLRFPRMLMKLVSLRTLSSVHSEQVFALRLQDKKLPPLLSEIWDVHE
hcDAF12 ag – confirmation of H. contortus DAF-12 agonists. activation, % at 6.8 µM. HEK293 hcDAF-12 lit1-tk-luc reporter, luminescence; % of Δ7-dafachronic acid response. 61% of 3,400 active. shares compounds with hcDAF12 agonist;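 active = mean activation across triplicate tests above the threshold derived from the earlier primary screen, cut at about 5.5% in these data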;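 note: 0% = DMSO only wells and 100% = 3 µM Δ7-dafachronic acid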
* hit, by the source's call; · = not tested or not shown.

SMILES	NF-kB expr up	hcDAF12 agonist	hgDAF-12 ag	APP 5'UTR act	ssDAF-12 act	LXR ag	hcDAF12 ag
COc1ccc(-c2cnc(C(O)c3ccccc3)[nH]2)cc1 (centres undefined)	·	6.7*	8.4	·	-0.7	0.8	7.1*
Fc1ccccc1-c1nc(-c2ccccc2)no1	6.5*	10.0*	9.8	157.1*	1.9*	2.2	17.6*
O=C(CS(=O)(=O)c1ccccc1)Nc1nc2ccccc2s1	·	7.1*	4.7	-17.2	0.4	0.1	3.5
Cc1ccc2nc(-c3ccc(SCC(=O)N4CCc5ccccc54)nc3)[nH]c2c1	1.34	7.1*	4.6	133.5	-0.4	0.6	6.4*
S=C(Nc1ccccc1)c1nc2ccccc2s1	2.44	9.2*	11.6*	101.2	1.1*	1.1	8.9*
CN(Cc1ccccc1)C(=O)OCc1cn(Cc2cccc(Cl)c2)nn1	·	-2.5	-0.7	·	-0.7	·	·
c1cncc(-c2noc(-c3cccc4ccccc34)n2)c1	3.01	7.0*	8.9	-7.4	1.2*	1.1	15.6*
Cc1ccsc1/C=N/N=C/c1sccc1C	·	11.2*	17.1*	·	1.6*	1.8	13.7*
CCNC(=O)c1ccc(CSc2nc3ccccc3s2)cc1	·	-0.7	4.4	·	-0.4	·	·
COC(=O)[C@H]1[C@H]2C[C@@H]3c4[nH]c5cc(OC)ccc5c4CCN3C[C@H]2C[C@@H](OC(=O)c2cc(OC)c(OC)c(OC)c2)[C@@H]1OC	·	-1.1	-3.9	·	-0.9	·	·
OC(CCN1CCCCC1)(c1ccccc1)C1CC2C=CC1C2 (centres undefined)	·	-1.4	1.1	·	-0.7	·	·
Cc1cc2cc(OCc3ccccc3)ccc2n1C	·	6.7*	6.0	·	-0.4	1.3	3.6
N#Cc1cccc(NCC(=O)Nc2ccc3c(c2)OCCO3)c1	6.85*	7.8*	13.2*	190.2*	1.4*	1.8	7.6*
Cc1c(-c2ccccn2)c(=O)[nH]n1-c1ccc(F)cc1	3.81*	14.6*	25.6*	124.8	1.8*	1.6	15.2*
Cc1ccc(/C=C/c2nc3ccccc3[nH]2)o1	6.49*	8.3*	7.7	259.1*	0.0	0.9	8.4*
COc1ccccc1Cc1c(-c2ccc(F)cc2)nc2ccc(Cl)cn12	·	7.0*	11.0*	·	-0.2	0.2	1.4
CN(C)c1ccc(CN(C(=O)c2cc3ccccc3oc2=O)C2CCS(=O)(=O)C2)cc1 (centres undefined)	·	2.3	6.7	·	-0.1	·	·
C#CCOCCOCCOCCNc1nc(N2CCN(C(=O)[C@H](CCCCN)n3cc([C@@H](N)CC(C)C)nn3)CC2)nc(N2CCN(C(=O)[C@H](Cc3cc4ccccc4[nH]3)n3cc([C@@H](N)CC(C)C)nn3)CC2)n1	·	8.1*	4.4	·	-0.5	-0.4	4.4
Cc1ccc(N(C(=O)c2csnn2)C(C(=O)NC(C)(C)C)c2ccncc2)cc1 (centres undefined)	1.15	2.7	0.0	4.6	-0.7	·	·
O=C(O)c1cccc(N/N=C/c2ccc(OC(F)(F)F)cc2)c1	·	4.3	8.2	·	0.5	·	·
COCc1cc(C)nc(SCC(=O)Nc2nc(C)cs2)c1C#N	·	9.7*	10.1	·	0.4	1.5	6.3*
CC(=O)Nc1cccc(/C(C)=N/NC(=O)c2ccc(NS(=O)(=O)c3cccs3)cc2)c1	·	-0.2	2.7	·	-1.3	·	·
O=C(N/N=C\c1ccc(Cl)cc1)c1sccc1-n1cccc1	1.46	0.5	4.2	2.8	0.1	·	·
CC(C)Oc1cccc(OCCN2C(=O)c3ccccc3C2=O)c1	1.4	-1.2	4.9	4.3	-1.1	·	·
NC(=O)c1ccccc1OCC(=O)Nc1ccc(Cl)c(Cl)c1	·	10.5*	18.1*	·	2.2*	1.8	10.8*
SMILES	NF-kB expr up	hcDAF12 agonist	hgDAF-12 ag	APP 5'UTR act	ssDAF-12 act	LXR ag	hcDAF12 ag
CC(=O)Nc1nc2ccc(NC(=O)c3ccco3)cc2s1	1.96	0.7	3.8	-3.5	-0.7	·	·
Brc1ccc(-c2noc(COc3ccc4c(c3)CCC4)n2)o1	1.16	-0.1	0.0	4.1	0.7	·	·
Cc1ccc(S(=O)(=O)N2CCN(C(=O)c3ccc4ccccc4n3)CC2)c(C)c1	·	7.2*	11.5*	·	0.9	0.4	8.4*
Cc1ccccc1CNC(=O)C1CCCN(c2ncccn2)C1 (centres undefined)	·	-1.3	-0.9	·	-1.4	·	·
CCCCOCCCNC(=O)C[C@H]1C[C@@]2(C(=O)OC)C(=C[C@H](COCc3ccccc3)O[C@@H]2C)N(Cc2ccco2)C1=O	·	0.6	4.6	·	-1.3	·	·
COc1ccc(NC(=O)c2c(Cl)n(C)c3ccccc23)cc1	1.79	8.2*	7.4	22.4	1.0*	0.2	6.9*

Screening data: PubChem BioAssay, several laboratories
